This is a sample that favours compounds with a hit; in the whole collection about 21% have one here.
Pf growth 96h: Primary qHTS for delayed death inhibitors of the malarial parasite plastid, 96 hour incubation | P. falciparum luciferase reporter growth, 96 h | Potency, µM (highest dose often 28.7 µM), without a hit: at the top dose activity change, negative = inhibition, most hits filed as inhibitors | 6.9% of 320,000 active | AID 504834, 2011; note: potency is the fitted concentration of half-maximal effect; % is set by controls: 0 for no effect and ±100 for the full control effect
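Luminescence readout: decreased luciferase signal marks inhibited growth of reporter-expressing P. falciparum in infected red cells (2% hematocrit, 0.05% parasitemia final), exposed to compound two generations (96 h, 37 C, 5% CO2).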
FBPA Giardia inh: qHTS Assay for Inhibitors of Fructose-1,6-bisphosphate Aldolase from Giardia Lamblia; purified Giardia FBPA; A8B2U2; Potency, µM (series often up to 59.6 µM), without a hit: top-dose activity, negative = inhibition, hits mostly inhibitors; 0.71% of 290,000 active; note: potency is the fitted concentration of half-maximal effect; % is set by controls: 0 for no effect and ±100 for the full control effect; nearly all actives have a fitted effect of over 55% in size
Target sequence (A8B2U2 whole entry, looked up): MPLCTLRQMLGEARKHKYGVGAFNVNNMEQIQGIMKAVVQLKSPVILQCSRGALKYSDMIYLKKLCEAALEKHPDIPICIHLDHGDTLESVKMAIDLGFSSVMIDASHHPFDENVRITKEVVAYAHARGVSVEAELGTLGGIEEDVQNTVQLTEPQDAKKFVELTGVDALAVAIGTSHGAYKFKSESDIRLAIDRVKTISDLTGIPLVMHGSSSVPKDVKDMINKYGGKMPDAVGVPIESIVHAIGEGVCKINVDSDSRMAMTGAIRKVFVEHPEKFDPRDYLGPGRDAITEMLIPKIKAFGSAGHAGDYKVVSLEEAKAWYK
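40 nM FBPA preincubated 10 min at RT with compound (up to 57.5 uM final), then substrate plus GAPDH/TPI/NAD/arsenate coupling and diaphorase/resazurin added. Fluorescence read after 20 min at RT, 525/598 nm.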
CHX counter: Cycloheximide Counterscreen for Small Molecule Inhibitors of Shiga Toxin | max response, % | 12% of 300,000 active | cell reporter, cycloheximide protein synthesis inhibition counterscreen | AID 2314, 2010; in the data active = max response mostly above about 13%, no sharp cut-off; inactive = mostly below about 14%; note: read at 38.3 µM for the half of the compounds with a filed dose; 0% is about no effect
Pf growth 48h: Primary qHTS for delayed death inhibitors of the malarial parasite plastid, 48 hour incubation; Potency, µM (titrated, usually from 28.7 µM), for the others: at the highest dose activity change, negative = inhibition, usual class: inhibitors; 5.9% of 310,000 active; AID 504832, 2011; P. falciparum luciferase growth in erythrocytes, 48 h; note: potency is the fitted concentration of half-maximal effect; % is set by controls: 0 for no effect and ±100 for the full control effect
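Here the parasites carry a stable luciferase gene and grow inside erythrocytes in Albumax-based RPMI medium with compound for one erythrocytic cycle. Activity is scored as loss of luminescent signal.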
NS1 function inh: qHTS Assay for Inhibitors of Influenza NS1 Protein Function | Potency, µM (top dose mostly 46.1 µM), without a hit: at the highest dose activity, positive = more growth | 0.4% of 270,000 active | AID 2326, 2010; calls by dose curve; note: potency is the fitted concentration of half-maximal effect; actives are rising curves; nearly all actives have a fitted effect of over 50% in size
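In this qHTS, NS1 from influenza A is expressed in budding yeast, where it slows growth. Cells are switched from glucose to 2% galactose medium (pH 6.0, -URA), treated with compound, and growth recovery is read at OD600.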
Shiga toxin inh: A qHTS for Small Molecule Inhibitors of Shiga Toxin. Vero cells, Shiga toxin protein synthesis inhibition reporter. inhibition, % at 38.7 µM. 9.2% of 290,000 active. AID 2315, 2010; in the data active = inhibition mostly above about 28%, no sharp cut-off; inactive = mostly below about 43%; note: 0% is about no effect
* marks the source's active call; other numbers are inactive results; ? = inconclusive; . = not tested or not shown; + = active, no number; [ ] = another dose, or the depositor's remark. Unless noted, calls come from the whole dose curve; as a rule, active = well fitted curve in the direction sought with a large enough effect; inconclusive = small, poorly fitted or top-dose-only effect, or another doubt; inactive = no such curve, though single readings can be large; an effect the other way counts as inactive or inconclusive.

SMILES | Pf growth 96h | FBPA Giardia inh | CHX counter | Pf growth 48h | NS1 function inh | Shiga toxin inh
COc1cc(C2C(C#N)=C(N)N(N(C)C)C3=C2C(=O)CC(C)(C)C3)cc(OC)c1OC (centres undefined) | ? | -27% | -3 | -16% | 3% | -4
CCc1ccc2nc(N3C(=O)C(O)=C(C(=O)c4ccco4)C3c3cccs3)sc2c1 (centres undefined) | 0% | 15% | 29* | 77% | 13% | 59*
O=C(/C=C/c1cccc(F)c1)Nc1ccc(S(=O)(=O)Nc2ncccn2)cc1 | -23% | 7% | -1 | -19% | 0% | 12
O=C(NNC(=O)c1cccs1)c1ccc(F)cc1 | 7% | -1% | 22* | 43% | 2% | 50*
Cc1ccccc1NC(=O)n1ncc2cc(Cl)ccc21 | -29% | -2% | 21* | 35% | -6% | 29
CCOc1ccc2nc(N3CCC(C(=O)N4CCN(c5ncccn5)CC4)CC3)sc2c1 | ? | -3% | 26* | -2% | -53% | 39
CC(C)(C)c1ccc(NC(=O)C(=O)C2C(=O)Nc3ccccc32)cc1 (centres undefined) | -1% | 13% | 32* | -5% | . | 49*
COc1ccc(OC(=O)COc2ccc(Cl)cc2)cc1 | ? | -1% | -2 | -3% | 4% | -4
O=C(O)/C=C\C(=O)Nc1ccccc1C(=O)NC1CCCCC1 | 85% | 2% | 42* | 50% | 1% | 65*
N#CC1=C(N)N(c2ncn[nH]2)C2=C(C(=O)CCC2)C1c1ccccc1 (centres undefined) | 22% | -18% | -1 | ? | . | -3
CC(=O)c1cccc(NC(=O)COC(=O)C2=COCCO2)c1 | 11% | 9% | 31 | -3% | . | 11
CNC(=O)c1cccc(N2CCCC2=O)c1 | 19% | 5% | 11 | 20% | 3% | -17
CC(C)CN(C)C(=O)CCc1nnc(Cc2cccc(C(F)(F)F)c2)o1 | -5% | 2% | 47* | 39% | -1% | 109*
COC(=O)c1ccc(Oc2ccc(C(F)(F)F)cn2)cc1 | 5% | 1% | 28* | 36% | . | 45*
O=c1[nH]c(C2CCCN(S(=O)(=O)c3ccccc3F)C2)nc2c1nnn2Cc1ccccc1Cl (centres undefined) | 12µM* | 5% | 1 | ? | -1% | -14
COc1cc2c(cc1OC)CN(C(=O)C1CCCN1S(=O)(=O)c1ccc(F)cc1)CC2 (centres undefined) | 27% | . | 4 | -13% | -3% | 2
CCCCC1=CC2=CC(=O)C(C)(OC(=O)CC)C(=O)C2=CN1CCCN(CC)CC (centres undefined) | . | -18%[12.9 µM] | . | . | . | .
CCN(CC)S(=O)(=O)c1cccc(NC(=O)CC2CCCC2)c1 | -18% | . | -3 | -1% | -3% | 23
Cc1cc2c(s1)c1cnn(Cc3ccc(F)cc3F)c(=O)c1n2C | . | . | -3 | . | . | -14
Cc1nnc(SCC(=O)N2CC(=O)Nc3ccccc32)n1Cc1ccccc1 | -3% | 4% | -2 | ? | -1% | 21
CC1(C)CC(Nc2ccc(Nc3ccccc3)cc2)CC(C)(C)N1 | 7.4µM* | -24% | -2 | 3.3µM* | -4% | -10
CC1=NN(C(N)=S)C(=O)C1N=Nc1ccccc1O (centres undefined) | -19% | 25% | 15* | 41% | 15% | 16
NNC(=O)c1ccc2nc(-c3ccc(Br)cc3)cn2c1 | -65% | -11% | 30* | ? | . | 57
CC[C@H](C)[C@H](NC(=O)[C@H](CCC(=O)O)NC(=O)[C@H](CO)NC(=O)[C@@H](NC(=O)[C@@H](N)CO)C(C)C)C(=O)N[C@@H](CCC(N)=O)C(=O)N[C@@H](CC(C)C)C(=O)N[C@@H](CCSC)C(=O)N[C@@H](Cc1cnc[nH]1)C(=O)N[C@@H](CC(N)=O)C(=O)N[C@@H](CC(C)C)C(=O)NCC(=O)N[C@@H](CCCCN)C(=O)N[C@@H](Cc1cnc[nH]1)C(=O)N[C@@H](CC(C)C)C(=O)N[C@@H](CC(N)=O)C(=O)N[C@@H](CO)C(=O)N[C@@H](CCSC)C(=O)N[C@@H](CCC(=O)O)C(=O)N[C@@H](CCCNC(=N)N)C(=O)N[C@H](C(=O)N[C@@H](CCC(=O)O)C(=O)N[C@@H](Cc1c[nH]c2ccccc12)C(=O)N[C@@H](CC(C)C)C(=O)N[C@@H](CCCNC(=N)N)C(=O)N[C@@H](CCCCN)C(=O)N[C@@H](CCCCN)C(=O)N[C@@H](CC(C)C)C(=O)N[C@@H](CCC(N)=O)C(=O)N[C@@H](CC(=O)O)C(=O)N[C@H](C(=O)N[C@@H](Cc1cnc[nH]1)C(=O)N[C@@H](CC(N)=O)C(=O)N[C@@H](Cc1ccccc1)C(=O)N[C@H](C(=O)N[C@@H](C)C(=O)N[C@@H](CC(C)C)C(=O)NCC(=O)O)C(C)C)C(C)C)C(C)C | . | -26% | -2 | . | . | -7
CCOC(=O)c1cccnc1SCC(=O)NCc1ccccc1 | 9% | -1% | 21 | . | -7% | -8
O=c1[nH]c(CCl)nc2cc(-c3ccc(F)cc3)sc12 | ? | -5% | 11 | ? | -55% | 56
CC(C)C[C@H](NC(=O)c1[nH]cnc1C(=O)N[C@@H](C)C(=O)OC(C)(C)C)C(=O)OCc1ccccc1 | ? | -24% | -3 | ? | -8% | 7
CCN(CC(=O)Nc1ccccc1OC)C(=O)CSCC(=O)Nc1ccc(OC)cc1 | 33% | . | . | 2% | . | .

Screens deposited in PubChem by National Center for Advancing Translational Sciences (NCATS).
